Data on 37 sequences can be found in paper PMC5892938, “SARNAclust: Semi-automatic detection of RNA protein binding motifs from immunoprecipitation data”.

Whole data set: some 11,000 sequences, median “log2 fold change” near 0.00022, cut for the highest 2% near 0.34. The list shows a part of the results.

The target of this test is GST-SBP-SLBP (stem-loop binding protein) (Homo sapiens, UniProt Q14493 1-270). The experiment in a line: targeted RNA Bind-n-Seq; RBNS binding buffer: 25 mM Tris pH 7.5, 150 mM KCl, 3 mM MgCl2, 0.1% Tween, 0.5 mg/mL BSA, 1 mM DTT; 27 nM protein, 750 pM RNA pool; temperature not stated; high values mean tight binding. Conditions: protein: recombinant; tags: N-terminal GST and SBP (pGEX6P1-SBP); structured_RNA. The method, boiled down: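 The GST-SBP-tagged protein was expressed in Rosetta(DE3) pLysS E. coli, glutathione-purified and incubated at 27 nM with 750 pM of a designed, T7-transcribed RNA oligo pool in RBNS binding buffer. Bound RNA was reverse transcribed with a 10-nucleotide barcoded primer, PCR-amplified and sequenced on a MiSeq with 200-cycle paired-end reads. Reads were joined with FLASH, aligned with HISAT2 and collapsed by barcode. The binding signal is the DEseq log2 fold change of read counts per sequence.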
For “GGUCACGUCUCAAUCAACUCUUCAGAGGGGGGGAAAACCCCUUUGCCCUCAAUUUCAACAGCUCGCAGUCAAG”, the binding signal was determined as 0.337 ± 0.433 log2 fold change.

On to “GGUCACGUCUCAAUCAACUCUCCAGAGGGGGGGAAAACCCCUUUGCCCUCCAUUUCAACAGCUCGCAGUCAAG”, for which the binding signal was 0.536 ± 0.422 log2 fold change.

For “GGUCACGUCUCAAUCAACUCCUACGAGGGGGGGAAAACCCCUUUACCCUCAAAUUCAACAGCUCGCAGUCAAG”, the binding signal amounted to 0.442 ± 0.411 log2 fold change.

With “GGUCACGUCUCAAUCAACUCCUACGAGGGGGGGAAAACCCCUUUACCCUCAACCUCAACAGCUCGCAGUCAAG”, the binding signal came out at 0.619 ± 0.434 log2 fold change.

With “GGUCACGUCUCAAUCAACUCACACGAGGGGGGGAAAACCCCUUUACCCUCAUCCUCAACAGCUCGCAGUCAAG”, the binding signal turned out to be 0.453 ± 0.432 log2 fold change.

Regarding “GGUCACGUCUCAAUCAACUCCUACGAGGGGGGGAAAACCCCUUUACCCUCAUCAUCAACAGCUCGCAGUCAAG”, the binding signal came to 0.348 ± 0.402 log2 fold change.

“GGUCACGUCUCAAUCAACUCCUACGAGGGGGGGAAAACCCCUUUACCCUCAUAAUCAACAGCUCGCAGUCAAG”: the binding signal was 0.382 ± 0.421 log2 fold change.

As for “GGUCACGUCUCAAUCAACUCAUCUUCAGGAGUUUGCUCCUGCAAUCUCAACAGCUCGCAGUCAAG”, the binding signal worked out at 0.328 ± 0.197 log2 fold change.

For the sequence “GGUCACGUCUCAAUCAACUCAUCUCCAGGAGUUUCCUCCUGCAUACUCAACAGCUCGCAGUCAAG”, the binding signal came out at 0.323 ± 0.222 log2 fold change.

In the case of “GGUCACGUCUCAAUCAACUCAUCGCCAGGAGUUUACUCCUGCUAAUUCAACAGCUCGCAGUCAAG”, the binding signal came out at 0.301 ± 0.286 log2 fold change.

With “GGUCACGUCUCAAUCAACUCAACUCCAGGAGUUUACUCCUGUAAUCUCAACAGCUCGCAGUCAAG”, the binding signal was 0.456 ± 0.227 log2 fold change.

As for “GGUCACGUCUCAAUCAACUCAGGUCCAGGAGUUUACUCCUGCAAUUUCAACAGCUCGCAGUCAAG”, the binding signal stood at 0.516 ± 0.297 log2 fold change.

With “GGUCACGUCUCAAUCAACUCAUUCCCAGGAGUUUACUCCUGUAAUUUCAACAGCUCGCAGUCAAG”, the binding signal came to 0.331 ± 0.233 log2 fold change.

“GGUCACGUCUCAAUCAACUCAAUUCCAGGAGUUUCCUCCUGCAUUUUCAACAGCUCGCAGUCAAG”: the binding signal was found to be 0.321 ± 0.19 log2 fold change.

Turning to “GGUCACGUCUCAAUCAACUCUAGUCCAGGAGUUUACUCCUGUUUAUUCAACAGCUCGCAGUCAAG”, the binding signal came to 0.313 ± 0.255 log2 fold change.

For the sequence “GGUCACGUCUCAAUCAACUCAUGUCCAGGAGUUUACUCCUGCAAUCUCAACAGCUCGCAGUCAAG”, the binding signal stood at 0.371 ± 0.281 log2 fold change.

Consider “GGUCACGUCUCAAUCAACUCAGGUCCAGGAGUUUACUCCUGCAAAUUCAACAGCUCGCAGUCAAG”, for which the binding signal is 0.356 ± 0.313 log2 fold change.

As to “GGUCACGUCUCAAUCAACUCUUCCCCAGGAGUUUACUCCUGCAUUUUCAACAGCUCGCAGUCAAG”, the binding signal turned out to be 0.302 ± 0.227 log2 fold change.

On to “GGUCACGUCUCAAUCAACUCAAUCUCAGGAGUUUACUCCUGCAAAGUCAACAGCUCGCAGUCAAG”, for which the binding signal was 0.321 ± 0.217 log2 fold change.

For “GGUCACGUCUCAAUCAACUCAAGUCCAGGAGUUUUCUCCUGCAAAGUCAACAGCUCGCAGUCAAG”, the binding signal stood at 0.447 ± 0.258 log2 fold change.

Take “GGUCACGUCUCAAUCAACUCAAUCCCAGGAGUUUUCUCCUGCAAUGUCAACAGCUCGCAGUCAAG”: the binding signal came out at 0.317 ± 0.214 log2 fold change.

For the sequence “GGUCACGUCUCAAUCAACUCUUCGCCCAGGGAAAGCCCUGGUUAUUUCAACAGCUCGCAGUCAAG”, the binding signal stood at 0.464 ± 0.319 log2 fold change.

Take “GGUCACGUCUCAAUCAACUCUUCUCCCAGGGAAAGCCCUGGCAAUUUCAACAGCUCGCAGUCAAG”: the binding signal worked out at 0.428 ± 0.307 log2 fold change.

As to “GGUCACGUCUCAAUCAACUCUUCUCCCAGGGAAACCCCUGGUUAUUUCAACAGCUCGCAGUCAAG”, the binding signal was found to be 0.372 ± 0.273 log2 fold change.

On to “GGUCACGUCUCAAUCAACUCUUCUCCCAGGGAAAGCCCUGGUUAACUCAACAGCUCGCAGUCAAG”, for which the binding signal was found to be 0.335 ± 0.269 log2 fold change.

In the case of “GGUCACGUCUCAAUCAACUCAAUCUCCAGGGAAAGCCCUGGCAAUGUCAACAGCUCGCAGUCAAG”, the binding signal is 0.309 ± 0.299 log2 fold change.

Regarding “GGUCACGUCUCAAUCAACUCAGUCUCCAGGGAAAUCCCUGGUAUUUUCAACAGCUCGCAGUCAAG”, the binding signal came to 0.347 ± 0.308 log2 fold change.

As to “GGUCACGUCUCAAUCAACUCUAUCUCCAGGGAAAUCCCUGGCAAUGUCAACAGCUCGCAGUCAAG”, the binding signal is 0.418 ± 0.298 log2 fold change.

Take “GGUCACGUCUCAAUCAACUCAAUCUCCAGGGAAAACCCUGGCAAUGUCAACAGCUCGCAGUCAAG”: the binding signal is 0.578 ± 0.314 log2 fold change.

“GGUCACGUCUCAAUCAACUCUAUCUCCAGGGAAAUCCCUGGUAAACUCAACAGCUCGCAGUCAAG”: the binding signal is 0.306 ± 0.25 log2 fold change.

“GGUCACGUCUCAAUCAACUCAGUCUCCAGGGAAAUCCCUGGCAAUCUCAACAGCUCGCAGUCAAG”: the binding signal came to 0.4 ± 0.338 log2 fold change.

For the sequence “GGUCACGUCUCAAUCAACUCUUUCUCCAGGGAAAUCCCUGGCUAUCUCAACAGCUCGCAGUCAAG”, the binding signal worked out at 0.375 ± 0.236 log2 fold change.

Consider “GGUCACGUCUCAAUCAACUCAUUCGCCAGGGAAACCCCUGGGUAUUUCAACAGCUCGCAGUCAAG”, for which the binding signal was found to be 0.329 ± 0.31 log2 fold change.

For “GGUCACGUCUCAAUCAACUCAUUCCCCAGGGAAACCCCUGGCUAACUCAACAGCUCGCAGUCAAG”, the binding signal is 0.341 ± 0.323 log2 fold change.

Regarding “GGUCACGUCUCAAUCAACUCAUCUUCCAGGGAAAACCCUGGCUAAUUCAACAGCUCGCAGUCAAG”, the binding signal came out at 0.36 ± 0.265 log2 fold change.

Regarding “GGUCACGUCUCAAUCAACUCAUUUUCCAGGGAAACCCCUGGCUAAUUCAACAGCUCGCAGUCAAG”, the binding signal was 0.348 ± 0.267 log2 fold change.

Regarding “GGUCACGUCUCAAUCAACUCUUCCCCCAGGGAAACCCCUGGCUAAUUCAACAGCUCGCAGUCAAG”, the binding signal stood at 0.313 ± 0.254 log2 fold change.
